From PubChem BioAssay AID2228 (National Center for Advancing Translational Sciences (NCATS), 2010)
Calls of active or inactive are those of the source.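 Rule for the calls: active = any rise in protein melting temperature, meaning a thermal shift above zero; inactive = the rest.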

Biological target: Luciferin 4-monooxygenase (Photinus pyralis) (UniProt P08659)
Experiment: Thermal Shift Assay for Inhibitors of FLuc (Firefly Luciferase, Photinus pyralis) in Presence of ATP
Settings: Purified FLuc with ATP, SYPRO Orange thermal shift; at 200 µM; hits give high values
Description: Firefly (Photinus pyralis) luciferase (FLuc) is widely used as a reporter in biological assays. […] In order to determine if FLuc thermal stabilization parallels inhibitor potency, a fluorescence-based thermal denaturation assay was developed in this present study. An environmentally sensitive fluorescence dye, SYPRO Orange (Invitrogen, presently Life Technologies) was utilized to monitor the fluorescence change as a function of temperature. The dye preferentially binds to the hydrophobic regions of the protein, and its high signal-to-noise ratio, large Stokes shift and high excitation wavelength make it ideal for thermal shift application. In this assay, the melting temperature (Tm) (the inflection point of the protein melt transition) was assessed for each sample tested. Differences in the Tm between controls and compound-containing samples were determined (the thermal shift or delta Tm), and compounds were ranked by the degree of their thermal shift at the top concentration (200 uM). […] FLuc catalyzes light production in bioluminescent organisms. The reaction requires luciferin, ATP and O2 as substrate, and it includes the formation of a luciferyl-AMP intermediate and the subsequent production of light, AMP, oxyluciferin and CO2. In this study, PTC124 and analogues were evaluated for their potential to stabilize FLuc in the absence and presence of ATP. This particular BioAssay is in the presence of ATP. See related BioAssay "Thermal Shift Assay for Inhibitors of FLuc (Firefly Luciferase, Photinus pyralis) in the Absence of ATP" See [6] for more details on this assay and related studies. Welch, et al. PTC124 targets genetic disorders caused by nonsense mutations. Nature 447 (2007) 87-91. D.S. Auld, N. Thorne, W.F. Maguire, and J. Inglese, Mechanism of PTC124 activity in cell-based luciferase assays of nonsense codon suppression. Proc Natl Acad Sci U S A 106 (2009) 3585-90. D.S. Auld, N. Thorne, D.T. Nguyen, and J. Inglese, A specific mechanism for nonspecific activation in reporter-gene assays. ACS Chem Biol 3 (2008) 463-70. [4]F.H. Niesen, H. Berglund, and M. Vedadi, The use of differential scanning fluorimetry to detect ligand interactions that promote protein stability. Nat Protoc 2 (2007) 2212-21. J.R. de Wet, K.V. Wood, M. DeLuca, D.R. Helinski, and S. Subramani, Firefly luciferase gene: structure and expression in mammalian cells. Mol Cell Biol 7 (1987) 725-37. Auld, et al. Molecular Basis for the High Affinity Binding and Stabilization of Firefly Luciferase by PTC124. Proc Natl Acad Sci U S A, accepted.
Assay Protocol: 1.8 uM FLuc was tested in Tris-acetate buffer (pH 7.6) or phosphate buffer saline (pH 7.4). ATP final concentration was 2 mM. Compounds were tested at 200 uM. Data was captured on an iQ5 Real Time PCR Detection system (Bio-Rad) using a temperature range from 20 to 95C in increments of 1C and a ramping rate of 0.1C/s. Fluorescence intensity changes (Ex 490/Em 575 nm) were monitored with a charge-coupled device (CCD) camera. Buffer: 50 mM Tris-acetate, pH 7.6 (with or without 2 mM ATP); 1X PBS, pH 7.4 (with or without 2 mM ATP)

Chain of Luciferin 4-monooxygenase (Photinus pyralis) (P08659 whole entry, looked up): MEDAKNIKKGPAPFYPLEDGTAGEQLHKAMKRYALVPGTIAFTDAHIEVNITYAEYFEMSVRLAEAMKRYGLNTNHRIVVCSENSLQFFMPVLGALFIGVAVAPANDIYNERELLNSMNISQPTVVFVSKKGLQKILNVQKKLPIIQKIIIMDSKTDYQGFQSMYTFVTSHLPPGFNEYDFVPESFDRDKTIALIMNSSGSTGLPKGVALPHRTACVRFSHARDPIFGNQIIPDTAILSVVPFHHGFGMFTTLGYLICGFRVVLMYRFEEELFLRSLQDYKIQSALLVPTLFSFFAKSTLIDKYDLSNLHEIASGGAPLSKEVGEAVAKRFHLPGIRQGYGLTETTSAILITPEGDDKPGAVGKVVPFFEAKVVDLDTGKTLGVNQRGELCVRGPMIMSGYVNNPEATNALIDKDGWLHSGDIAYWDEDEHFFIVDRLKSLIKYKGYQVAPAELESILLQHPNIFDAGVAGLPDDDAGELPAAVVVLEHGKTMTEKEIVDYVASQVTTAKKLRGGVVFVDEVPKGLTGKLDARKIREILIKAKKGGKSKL

Thermal shift (delta Tm), active:
O=C(O)c1cccc(-c2noc(-c3ccccc3F)n2)c1 13.1 C
NC(=O)c1ccccc1-c1noc(-c2ccccc2F)n1 3.72 C
Nc1ncnc2c1ncn2[C@@H]1O[C@H](COP(=O)(O)OC(=O)c2cccc(-c3noc(-c4ccccc4F)n3)c2)[C@@H](O)[C@H]1O 12.6 C
O=C(O)c1cccc(-c2noc(-c3cccc(Cl)c3)n2)c1 11.8 C
Fc1ccccc1-c1nc(-c2cccc(-c3nn[nH]n3)c2)no1 6.04 C
O=C(O)c1ccccc1-c1noc(-c2ccccc2F)n1 5.48 C
O=C(O)c1ccc(-c2noc(-c3ccccc3F)n2)cc1 11.6 C
NC(=O)c1cccc(-c2noc(-c3ccccc3F)n2)c1 6.12 C
